Assay results published in PubChem BioAssay (NCATS).
Records with an inconclusive call do not appear. Active and inactive are the calls of the source. Unless noted, the call rests on the fitted dose curve; in most records, active means well fitted curve in either direction with a large enough effect (not every such curve was filed as active); inconclusive means small, poorly fitted or top-dose-only effect, or another doubt; inactive means flat fitted curve, though single readings scatter.

Legend:
[1] = AP1 Signaling Pathway (AID 357); conditions: ME-180 AP-1-bla reporter, EGF-induced, beta-lactamase ratio, 5 h; at 17.2 µM (top of the series) unless noted; further: on the % scale 0 is the no-effect control and ±100 the full control effect
In short: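 ME-180 cells with beta-lactamase reporter under AP-1 response element, stimulated with EC50 EGF; compounds tested in titration series, 5 h at 37 °C. CCF4 substrate added 2.5 h at room temperature; 460/530 nm emission ratio gave %activity and AC50.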

[2] = NFAT Signaling Pathway (AID 444); conditions: Jurkat NFAT-bla M1, carbachol, beta-lactamase ratio, 5 h; at 17.2 µM (top of the series) unless noted;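 further: carbachol stimulus at about its EC50 of 1 µM final; on the % scale 0 is the no-effect control and ±100 the full control effect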
In short: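 Jurkat cells carrying an NFAT-driven β-lactamase reporter and co-transfected muscarinic M1 receptor were treated with compound plus carbachol (1 uM final, an EC50 level) for 5 h at 37 °C. CCF4 loading followed for 1 h at RT; 460/530 nm ratio gave %activity.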

[3] = Stat Signaling Pathway (AID 446);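 further: ME-180 cervical cancer cells given 40 pM IL-6 alongside compound; SIE-controlled beta-lactamase reporter measured as 460/530 nm FRET emission ratio; on the % scale 0 is the no-effect control and ±100 the full control effect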
In short: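 Screening format detects activators and inhibitors alike: ME-180 SIE-bla cells stimulated at 40 pM IL-6 for 5 hrs with compound, then dual-emission beta-lactamase read at 405 nm excitation.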

[4] = biological target: Glucocorticoid receptor (Homo sapiens) (UniProt P04150); test: GR-GFP Redistribution (AID 450;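 active means compounds whose dose series gives a full or clear partial fitted curve of increased nuclear translocation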; further: potency means the concentration at half of the fitted maximal effect); conditions: U2OS GR-GFP nuclear translocation, laser cytometry, 2 h
[5] = biological target: 3',5'-cyclic-AMP phosphodiesterase 4B (Homo sapiens) (UniProt Q07343); test: qHTS Assay for Inhibitors of PDE-IV (AID 607; active means well fitted activation curve with a large enough effect in the main read-out, with a control signal flat, not every such curve was filed as active; further: % of control where 0% means no effect)
In short: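 The readout is membrane depolarisation from a cAMP-sensing CNG channel, detected with a potential dye at ex 535/em 590. Cells were HEK293-derived (endogenous PDE-IV) at 1000 cells/well, titrated up to 22.9 uM final.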

[6] = biological target: Guanine nucleotide-binding protein G(i) subunit alpha-1 (Homo sapiens) (UniProt P63096); test: qHTS Assay for Inhibitors of RGS12 GoLoco Motif Activity (Green Fluorophore) (AID 879; active means well fitted curve in the direction sought with a large enough effect; an effect the other way counts as inactive or inconclusive;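 further: 0% = labeled peptide with Gαi1 and full inhibition = labeled peptide alone without protein; negative values mean loss of peptide binding seen as reduced polarization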)
In short: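 Fluorescence polarization assay: 50 nM Gαi1 with 10 nM FITC-labeled RGS12 GoLoco peptide in 10 mM Tris pH 7.5, 150 mM NaCl, 0.1 mM GDP, 0.05% NP40, 10 min at room temperature with compound.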

[7] = biological target: Pyruvate kinase (Leishmania mexicana) (UniProt Q27686); test: qHTS Validation Assay for Inhibitors of Leishmania Mexicana Pyruvate Kinase (AID 945; active means well fitted curve in the direction sought with a large enough effect; an effect the other way counts as inactive or inconclusive;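 further: 0% = DMSO only neutral control wells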)
In short: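 LmPYK E451W 0.2 nM; 0.5 mM PEP, 0.1 mM ADP, 7 mM MgCl2, 50 mM KCl, imidazole pH 7.2, 0.01% Tween 20, 0.05% BSA; 1 h RT; PKLight luminescence; DMSO-normalized.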

[8] = biological target: Pyruvate kinase PKM (Homo sapiens) (UniProt P14618); test: qHTS Assay for Activators of Human Muscle Pyruvate Kinase (AID 954; active means well fitted curve in the direction sought with a large enough effect, not every such curve was filed as active;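 further: 0% = uninhibited enzyme and -100% = no enzyme or full thiadiazolimine inhibition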)
In short: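 Reaction: 0.1 nM purified PKM2 with 0.5 mM phosphoenolpyruvate and 0.1 mM ADP, room temperature, 1 h. Readout: luciferase-based ATP luminescence after stop reagent. Activators judged against a 0.3 nM enzyme column.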

[9] = biological target: Alpha-galactosidase (Coffea arabica) (UniProt Q42656); test: Counterscreen for Glucocerebrosidase Inhibitors: qHTS Assay for Coffee Bean alpha-Galactosidase at pH 4.5 (AID 957; active means well fitted curve in the direction sought with a large enough effect; an effect the other way counts as inactive or inconclusive;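 further: plate controls were enzyme alone for no effect and no enzyme for full effect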)
In short: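 AC50 values derive from Hill-equation modeling of concentration-response data, normalized to no-enzyme and full-activity controls. The pH 4.5 citrate assay used 2 nM coffee bean enzyme and 80 uM fluorogenic substrate for 20 min.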

[10] = biological target: Alpha-galactosidase A (Homo sapiens) (UniProt P06280); test: Counterscreen for Glucocerebrosidase Inhibitors: qHTS Assay for Human alpha-Galactosidase at pH 4.5 (AID 992; active means well fitted curve in the direction sought with a large enough effect; an effect the other way counts as inactive or inconclusive; further: 0% is about no effect)
In short: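 Concentration-response curves (0.7 nM to 77 uM final) were modeled with the Hill equation to give AC50. Reactions: 2 nM enzyme, 80 uM fluorogenic alpha-galactoside, pH 4.5 citric acid buffer, 20 min, room temperature.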

[11] = biological target: alpha-glucosidase (Oryza sativa, rice) (UniProt Q653V4); test: Counterscreen for Glucocerebrosidase Inhibitors: qHTS Assay for Rice alpha-Glucosidase at pH 5.0 (AID 997; active means well fitted curve in the direction sought with a large enough effect; an effect the other way counts as inactive or inconclusive;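 further: 0% = full activity with enzyme and -100% = basal without enzyme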)
In short: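 Rice alpha-glucosidase (4 nM final) with 400 uM 4-methylumbelliferyl-alpha-D-glucopyranoside in citrate buffer pH 5.0, 20 min at room temperature, stopped at pH 10; fluorescence 365/440 nm, compounds 0.7 nM–77 uM, AC50 from Hill fits.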

[12] = biological target: Alpha-galactosidase (Coffea arabica) (UniProt Q42656); test: Counterscreen for Glucocerebrosidase Inhibitors: qHTS Assay for Coffee Bean alpha-Galactosidase at pH 5.9 (AID 998; active means well fitted curve in the direction sought with a large enough effect; an effect the other way counts as inactive or inconclusive;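 further: plate controls were uninhibited enzyme for no effect and no-enzyme basal signal for full effect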)
In short: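 Green coffee bean enzyme (2 nM final) was incubated with compounds (0.7 nM–77 uM) and 4-methylumbelliferyl alpha-D-galactopyranoside (80 uM) in citrate buffer pH 5.9, 20 min at room temperature. High-pH stop; fluorescence 365/440 nm; AC50 from Hill fits.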

Chain of Glucocorticoid receptor (Homo sapiens) (P04150 whole entry, looked up): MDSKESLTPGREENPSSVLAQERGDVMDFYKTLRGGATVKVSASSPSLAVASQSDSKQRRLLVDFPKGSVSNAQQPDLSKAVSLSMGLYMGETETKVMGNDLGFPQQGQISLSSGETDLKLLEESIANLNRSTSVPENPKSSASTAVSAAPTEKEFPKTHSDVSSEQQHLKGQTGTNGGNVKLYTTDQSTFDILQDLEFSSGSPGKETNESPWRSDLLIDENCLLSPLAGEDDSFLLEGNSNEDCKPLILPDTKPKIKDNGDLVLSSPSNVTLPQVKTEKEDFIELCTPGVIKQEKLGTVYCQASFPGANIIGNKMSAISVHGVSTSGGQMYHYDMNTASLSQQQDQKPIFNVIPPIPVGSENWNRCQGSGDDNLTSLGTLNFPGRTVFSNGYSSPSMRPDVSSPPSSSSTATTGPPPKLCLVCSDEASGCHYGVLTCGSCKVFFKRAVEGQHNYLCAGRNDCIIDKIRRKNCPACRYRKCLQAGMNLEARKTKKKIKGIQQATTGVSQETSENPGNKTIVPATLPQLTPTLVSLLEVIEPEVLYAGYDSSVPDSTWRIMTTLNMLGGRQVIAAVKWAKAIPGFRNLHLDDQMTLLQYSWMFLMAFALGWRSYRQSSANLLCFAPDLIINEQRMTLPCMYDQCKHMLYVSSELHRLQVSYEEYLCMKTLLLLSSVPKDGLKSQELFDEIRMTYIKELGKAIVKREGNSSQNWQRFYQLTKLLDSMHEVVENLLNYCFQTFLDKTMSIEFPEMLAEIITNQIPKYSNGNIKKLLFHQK
Chain of Alpha-galactosidase (Coffea arabica) (Q42656 whole entry, looked up): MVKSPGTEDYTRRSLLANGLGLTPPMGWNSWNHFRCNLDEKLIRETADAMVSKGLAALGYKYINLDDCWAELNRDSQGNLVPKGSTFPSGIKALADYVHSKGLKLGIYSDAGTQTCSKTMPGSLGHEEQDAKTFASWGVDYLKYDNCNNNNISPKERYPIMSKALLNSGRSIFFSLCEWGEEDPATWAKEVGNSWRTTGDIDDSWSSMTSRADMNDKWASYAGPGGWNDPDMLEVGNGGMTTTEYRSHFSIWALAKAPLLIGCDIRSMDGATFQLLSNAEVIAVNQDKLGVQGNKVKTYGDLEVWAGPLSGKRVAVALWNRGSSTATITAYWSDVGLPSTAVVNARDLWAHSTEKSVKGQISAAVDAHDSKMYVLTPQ
Chain of 3',5'-cyclic-AMP phosphodiesterase 4B (Homo sapiens) (Q07343 whole entry, looked up): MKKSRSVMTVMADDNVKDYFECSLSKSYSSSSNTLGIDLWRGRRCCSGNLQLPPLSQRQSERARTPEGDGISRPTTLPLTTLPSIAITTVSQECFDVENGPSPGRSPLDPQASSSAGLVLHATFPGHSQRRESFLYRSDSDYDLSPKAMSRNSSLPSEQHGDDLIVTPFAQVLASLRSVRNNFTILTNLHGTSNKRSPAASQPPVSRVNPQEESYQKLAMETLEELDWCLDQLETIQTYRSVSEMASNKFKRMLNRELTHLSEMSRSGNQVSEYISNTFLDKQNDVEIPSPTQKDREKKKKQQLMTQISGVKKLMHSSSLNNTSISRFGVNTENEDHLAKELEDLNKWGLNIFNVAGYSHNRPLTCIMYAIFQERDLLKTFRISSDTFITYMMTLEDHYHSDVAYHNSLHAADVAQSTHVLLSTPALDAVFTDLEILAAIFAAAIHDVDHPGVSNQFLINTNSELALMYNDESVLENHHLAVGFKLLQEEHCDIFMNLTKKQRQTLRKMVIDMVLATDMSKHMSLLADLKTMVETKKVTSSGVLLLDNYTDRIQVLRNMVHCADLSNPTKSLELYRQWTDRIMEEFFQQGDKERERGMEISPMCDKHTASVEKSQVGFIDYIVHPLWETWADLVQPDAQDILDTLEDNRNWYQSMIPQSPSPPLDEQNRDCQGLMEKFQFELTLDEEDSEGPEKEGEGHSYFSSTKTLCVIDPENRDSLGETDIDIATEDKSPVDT
Chain of Pyruvate kinase (Leishmania mexicana) (Q27686 2-499 E452W): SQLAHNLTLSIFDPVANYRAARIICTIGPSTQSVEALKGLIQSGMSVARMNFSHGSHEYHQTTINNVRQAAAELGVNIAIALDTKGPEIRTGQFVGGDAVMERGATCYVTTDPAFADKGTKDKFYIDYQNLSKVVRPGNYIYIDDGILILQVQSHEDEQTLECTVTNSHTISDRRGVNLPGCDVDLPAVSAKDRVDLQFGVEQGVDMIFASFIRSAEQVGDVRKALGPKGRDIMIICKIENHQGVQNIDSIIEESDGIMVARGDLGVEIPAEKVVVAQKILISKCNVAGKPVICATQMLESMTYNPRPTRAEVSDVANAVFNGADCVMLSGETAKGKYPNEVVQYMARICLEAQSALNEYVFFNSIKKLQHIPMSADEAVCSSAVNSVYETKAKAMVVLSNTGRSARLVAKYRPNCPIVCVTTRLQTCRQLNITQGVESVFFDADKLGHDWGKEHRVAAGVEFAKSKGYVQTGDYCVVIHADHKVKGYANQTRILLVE
Chain of Pyruvate kinase PKM (Homo sapiens) (P14618 whole entry, looked up): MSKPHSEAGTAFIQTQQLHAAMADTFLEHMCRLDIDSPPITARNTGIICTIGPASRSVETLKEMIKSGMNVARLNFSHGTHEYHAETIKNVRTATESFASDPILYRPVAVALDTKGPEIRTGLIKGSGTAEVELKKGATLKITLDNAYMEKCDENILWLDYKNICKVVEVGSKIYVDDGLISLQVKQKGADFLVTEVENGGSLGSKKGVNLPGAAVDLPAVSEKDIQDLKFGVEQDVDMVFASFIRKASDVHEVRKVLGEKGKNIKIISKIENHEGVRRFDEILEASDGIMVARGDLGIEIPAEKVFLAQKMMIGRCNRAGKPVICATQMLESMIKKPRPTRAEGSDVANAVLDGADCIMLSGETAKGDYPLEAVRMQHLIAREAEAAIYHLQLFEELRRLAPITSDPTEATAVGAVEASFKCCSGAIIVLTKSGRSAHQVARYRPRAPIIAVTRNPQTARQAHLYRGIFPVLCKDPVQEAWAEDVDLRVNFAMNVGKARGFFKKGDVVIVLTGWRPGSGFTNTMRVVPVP
Chain of Alpha-galactosidase A (Homo sapiens) (P06280 whole entry, looked up): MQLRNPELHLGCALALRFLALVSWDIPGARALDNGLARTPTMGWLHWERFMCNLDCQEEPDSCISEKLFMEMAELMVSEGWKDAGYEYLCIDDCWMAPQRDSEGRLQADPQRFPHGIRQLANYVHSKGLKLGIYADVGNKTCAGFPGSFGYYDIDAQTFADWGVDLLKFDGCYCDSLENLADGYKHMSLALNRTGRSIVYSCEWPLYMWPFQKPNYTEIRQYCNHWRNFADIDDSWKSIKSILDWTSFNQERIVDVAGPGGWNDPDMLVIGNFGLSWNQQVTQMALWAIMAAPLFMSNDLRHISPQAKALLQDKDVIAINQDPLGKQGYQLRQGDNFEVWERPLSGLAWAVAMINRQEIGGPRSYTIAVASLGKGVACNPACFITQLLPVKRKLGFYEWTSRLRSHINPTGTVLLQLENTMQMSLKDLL
Chain of Guanine nucleotide-binding protein G(i) subunit alpha-1 (Homo sapiens) (P63096 whole entry, looked up): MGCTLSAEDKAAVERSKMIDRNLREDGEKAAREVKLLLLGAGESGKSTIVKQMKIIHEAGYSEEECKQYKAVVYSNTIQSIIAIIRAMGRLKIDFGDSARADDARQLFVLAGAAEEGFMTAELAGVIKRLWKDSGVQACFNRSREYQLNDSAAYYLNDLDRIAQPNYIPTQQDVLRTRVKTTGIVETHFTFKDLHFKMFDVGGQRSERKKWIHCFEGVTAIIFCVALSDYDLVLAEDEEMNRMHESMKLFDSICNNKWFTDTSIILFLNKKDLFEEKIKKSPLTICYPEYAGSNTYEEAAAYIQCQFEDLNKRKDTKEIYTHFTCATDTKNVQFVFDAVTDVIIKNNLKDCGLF

CCN(CC)CCCC(C)N=C(c1ccccc1)c1c(O)n(C)c(=O)n(C)c1=O (stereo not drawn)
inactive: activity change, negative = inhibition [1] -17.7% | activity change, negative = inhibition [2] -29.5% | outcome [3] | Potency [4] > 20.6 µM

OC(c1ccc(F)cc1)C(c1ccccc1)N1CCOCC1 (stereo not drawn)
inactive: activity change, negative = inhibition [1] -21.7% | activity change, negative = inhibition [2] -1.44% | outcome [3] | Potency [4] > 20.6 µM

CCCSP1(=S)NCCCO1 (stereo not drawn)
inactive: activity change, negative = inhibition [1] 32.4% | activity change, negative = inhibition [2] 2.72% | outcome [3] | Potency [4] > 20.6 µM

Nc1ccc(C2(c3ccc(N)cc3)CN3CCC2CC3)cc1
inactive: activity change, negative = inhibition [1] 7.52% | activity change, negative = inhibition [2] -2.19% | outcome [3] | Potency [4] > 20.6 µM

COc1ccc2c(c1OC)C(=O)OC2c1c(O)n(C2CCCCC2)c(=O)[nH]c1=O (stereo not drawn)
inactive: activity change, negative = inhibition [1] -13.3% | activity change, negative = inhibition [2] -3.36% | outcome [3] | Potency [4] > 20.6 µM

C=CCOC(=O)C1=C(C)OC(N)=C(C#N)[C@@]12C(=O)N(CC(N)=O)c1ccccc12
inactive: activity change, negative = inhibition [1] 6.24% | activity change, negative = inhibition [2] -10.1% | outcome [3] | Potency [4] > 20.6 µM

O=c1[nH]c(=O)n(Cc2ccccc2)c(O)c1C=NCCN1CCOCC1
inactive: activity change, negative = inhibition [1] 1.24% | activity change, negative = inhibition [2] -7.84% | outcome [3] | Potency [4] > 20.6 µM

Cc1ccc(C)c(C2(O)CC(C)N(C)CC2C)c1 (stereo not drawn)
inactive: activity change, negative = inhibition [1] 22.9% | activity change, negative = inhibition [2] 9.11% | outcome [3] | Potency [4] > 20.6 µM

CCOC(=O)[C@]1(C#N)[C@@H]2C=CC(C(C)=O)=CN2[C@@H](C(N)=O)[C@@H]1c1ccsc1
inactive: activity change, negative = inhibition [1] -0.365% | activity change, negative = inhibition [2] -15.2% | outcome [3] | Potency [4] > 20.6 µM

Cc1ccc(-n2c(O)c(C=NCCN3CCOCC3)c(=O)[nH]c2=O)cc1
inactive: activity change, negative = inhibition [1] 6.04% | activity change, negative = inhibition [2] 13.7% | outcome [3] | Potency [4] > 20.6 µM

CCOc1ccc(-n2c(O)c(C=NCCN3CCNCC3)c(=O)[nH]c2=O)cc1
inactive: activity change, negative = inhibition [1] 9.57% | activity change, negative = inhibition [2] 0.77% | outcome [3] | Potency [4] > 20.6 µM

O=c1[nH]c(=O)n(-c2cccc(Cl)c2)c(O)c1C=NCCN1CCCCC1
inactive: activity change, negative = inhibition [1] -0.739% | activity change, negative = inhibition [2] -1.95% | outcome [3] | Potency [4] > 20.6 µM

CCCCCCn1c(O)c(C=NCCCn2ccnc2)c(=O)[nH]c1=O
inactive: activity change, negative = inhibition [1] -8.92% | activity change, negative = inhibition [2] -9.29% | outcome [3] | Potency [4] > 20.6 µM

COc1cc2[nH]c(=O)n(-c3cccc(Cl)c3)c(=O)c2cc1OC
inactive: activity change, negative = inhibition [1] 9.62% | activity change, negative = inhibition [2] 13.7% | outcome [3] | Potency [4] > 20.6 µM

CC(=O)OC1(c2ccc(C)cc2)CN2CCC1c1ccccc12 (stereo not drawn)
inactive: activity change, negative = inhibition [1] 7.68% | activity change, negative = inhibition [2] -10.3% | outcome [3] | Potency [4] > 20.6 µM

COC(=O)C(c1ccccc1)N1CCCCCC1 (stereo not drawn)
inactive: activity change, negative = inhibition [1] 17.9% | activity change, negative = inhibition [2] -19.7% | outcome [3] | Potency [4] > 20.6 µM

CC(C)(C)OC(=O)c1c(N)n(Cc2ccco2)c2nc3ccccc3nc12
inactive: activity change, negative = inhibition [1] -26.4% | activity change, negative = inhibition [2] 5.75% | outcome [3] | Potency [4] > 20.6 µM

COc1ccc(C(=O)CN2CCOCC2)cc1F
inactive: activity change, negative = inhibition [1] 1.47% | activity change, negative = inhibition [2] 3.56% | outcome [3] | Potency [4] > 20.6 µM

C=CCN1CC[C@]23c4c5ccc(O)c4O[C@@H]2C(=O)CC[C@@]3(O)[C@H]1C5
inactive: activity change, negative = inhibition [1] 3.28% [at 38 µM] | activity change, negative = inhibition [2] -0.768% [at 38 µM] | outcome [3] | outcome [5] | Potency [6] | Potency [7] | outcome [8] | outcome [9] | outcome [10] | outcome [11] | outcome [12]
